{
  "source": "PubChem BioAssay (NCI)",
  "note": "Compounds without any hit were thinned out: in the full panel of roughly 83,000, 20% have a hit.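 Each cell line was grown in a 96-well plate and treated with one concentration of compound for 48 hours. Values below 10 were considered active.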 Activity calls are given as the source filed them.",
  "data": [
    {"test_system": "OVCAR-5 ovarian", "assay": "NCI-60 one-dose screen, 48 h (100 = growth as untreated, 0 = no growth, -100 = all killed)", "conditions": "10 µM unless noted", "values": [
      {"smiles": "COc1ccc(C2C3CCc4ccccc4C3=NN2C(=O)c2cc(OC)c(OC)c(OC)c2)cc1O", "note": "(centres undefined)", "growth": "101% (inactive)"},
      {"smiles": "CCOC(=O)c1ccc(NC(=O)NC2=NCCS2)cc1", "growth": "96.5% (inactive)"},
      {"smiles": "CC(C)COC(=O)NC(C)(C)C", "growth": "97.9% (inactive)"},
      {"smiles": "Cn1c(=O)c2[nH]c(Cc3ccc4c(c3)OCO4)nc2n(C)c1=O", "growth": "90.5% (inactive)"},
      {"smiles": "Nc1nc(N)c2c(n1)NC(c1sc(Cl)nc1Cl)CC(c1ccc3c(c1)OCO3)=N2", "note": "(centres undefined)", "growth": "66.3% (inactive)"},
      {"smiles": "Cc1ccccc1N1C(c2ccccc2)=NNC12C=CC(=O)c1c(O)cccc12", "note": "(centres undefined)", "growth": "83.8% (inactive)"},
      {"smiles": "Nc1nc(N)c2c(n1)NC(c1sc(Cl)nc1Cl)CC(c1ccccc1)=N2", "note": "(centres undefined)", "growth": "76.7% (inactive)"},
      {"smiles": "C=C1NC(=O)C(C(C)CC)NC(=O)C2CSCC(NC(=O)CCC(=O)O)C(=O)NC(Cc3ccccc3)C(=O)NC(C)C(=O)NC(CC(C)CC)C(=O)NC(C(=O)NC(Cc3ccccc3)C(=O)N3CCCC3C(=O)N2)C(C)OC(=O)C(CO)NC(=O)C(C(O)COC)N(C)C(=O)C(C(C)C)NC(=O)C(CC(C)CC)NC1=O", "note": "(centres undefined)", "growth": "44.9% [6 µM] (inactive)"},
      {"smiles": "Cc1nc2c(-c3cnc(N)nc3)nc(N3CCOCC3)nc2n1C(C)C", "growth": "7.67% (active)"},
      {"smiles": "C=CC[C@]1(O)CC[C@H]2[C@@H]3CCc4cc(O)ccc4[C@H]3CC[C@@]21C", "growth": "98.5% (inactive)"},
      {"smiles": "COS(=O)(=O)CCN(CCOS(C)(=O)=O)S(C)(=O)=O", "growth": "101% (inactive)"},
      {"smiles": "Cc1nc2ccc(Nc3nc(NCCN4CCOCC4)nc(Nc4ccc(F)cc4)n3)cc2n1Cc1ccccc1", "growth": "84.1% (inactive)"},
      {"smiles": "COC1CC(N)C2OC(c3ccccc3)OCC2O1", "note": "(centres undefined)", "growth": "94.4% (inactive)"},
      {"smiles": "COc1ccc2[nH]cc(C(c3ccc(Cl)cc3)N3CCCC3)c2c1", "note": "(centres undefined)", "growth": "101% (inactive)"},
      {"smiles": "CCOP(=O)(O)OP(=O)(O)OCC", "growth": "96.9% (inactive)"},
      {"smiles": "COc1cccc(/C=N/N=C(N)N)c1", "growth": "89.7% (inactive)"},
      {"smiles": "COc1ccc(C2CC(c3ccc(Nc4ccnc5cc(Cl)ccc45)cc3)=NN2c2ccccc2)cc1", "note": "(centres undefined)", "growth": "86.2% (inactive)"},
      {"smiles": "CC1=C(O)C(=O)C(c2c(C)cc(C)c(Br)c2C)=C(O)C1=O", "growth": "70.1% (inactive)"},
      {"smiles": "FC(F)(F)C1=NNC(c2ccc3ccccc3c2)=NN1", "growth": "96.9% (inactive)"},
      {"smiles": "NC(N)=N/N=C\\c1ccc(OCc2ccccc2)cc1", "growth": "82.8% (inactive)"},
      {"smiles": "COc1ccc(NC(=O)C2c3ccccc3C(=O)N(CC(C)C)C2c2cccs2)cc1", "note": "(centres undefined)", "growth": "97% (inactive)"},
      {"smiles": "NC(N)=N/N=C\\c1cccc(OCc2ccccc2)c1", "growth": "85.3% (inactive)"},
      {"smiles": "CS(=O)(=O)Nc1cc(-c2cc3ncc(C#N)c(Nc4ccc(Oc5ccccc5)c(Cl)c4)c3s2)cnc1Cl", "growth": "75.9% (inactive)"},
      {"smiles": "Cc1ccc(NC(=O)c2nc(S(C)(=O)=O)oc2-c2ccc(F)cc2)cc1Nc1ccc2ncn(C)c(=O)c2c1", "growth": "102% (inactive)"},
      {"smiles": "CC(=O)[C@H]1CC[C@H]2[C@@H]3CC[C@H]4CC=CC[C@]4(C)[C@H]3CC[C@]12C", "growth": "87% (inactive)"},
      {"smiles": "COc1cccc(NC(=O)[C@H](C(C)C)n2c(=O)[nH]c3ccccc3c2=O)c1", "growth": "108% (inactive)"},
      {"smiles": "CC(C)N1CCN(c2ccncc2S(=O)(=O)N2CCN(C)CC2)CC1", "growth": "96.9% (inactive)"},
      {"smiles": "[O-]/[N+](=C\\c1ccccc1)CC1(O)CCCCC1", "growth": "95.8% (inactive)"},
      {"smiles": "CCc1ccc(-c2ccc(NC3CCCCCC3)nn2)cc1S(N)(=O)=O", "growth": "97.5% (inactive)"},
      {"smiles": "C[C@@H]1C[C@H](N)C[C@H](c2ccncc2NC(=O)c2ccc(F)c(-c3c(F)cccc3F)n2)C1", "growth": "71.3% (inactive)"},
      {"smiles": "COC(=O)C(CCC(=O)CCl)N1C(=O)c2ccccc2C1=O", "note": "(centres undefined)", "growth": "79.3% (inactive)"},
      {"smiles": "CCCCCCCCCCCCCCC(C(=O)OCC)C(=O)OCC", "growth": "103% (inactive)"},
      {"smiles": "O=C(Nc1ccc2[nH]c3ccccc3c2c1)c1ccccc1Cl", "growth": "82.4% (inactive)"},
      {"smiles": "CN(C)c1ccc(/C=C(\\C#N)c2nc3ccccc3n2C)cc1", "growth": "64.3% (inactive)"},
      {"smiles": "O=C(CS)OCC(COC(=O)CS)(COC(=O)CS)COC(=O)CS", "growth": "104% (inactive)"},
      {"smiles": "C#CC[C@@H]1C[C@]2(C)[C@H]3CC=C4[C@H]5[C@@H](C)[C@H](C)CC[C@]5(C(=O)NCCCCN)CC[C@@]4(C)[C@]3(C)CC[C@H]2C(C)(C)[C@H]1OC(C)=O", "growth": "108% (inactive)"},
      {"smiles": "CC(=O)N1N=C(c2ccc(C)cc2)CC1c1cn(-c2ccccc2)nc1-c1cccc(Nc2ccnc3cc(Cl)ccc23)c1", "note": "(centres undefined)", "growth": "133% (inactive)"},
      {"smiles": "CCN(CC)CCC(CNc1ccnc2cc(Cl)ccc12)c1ccc(O)cc1", "note": "(centres undefined)", "growth": "103% (inactive)"},
      {"smiles": "CNC(=O)c1ccccc1Sc1ccc2c(/C=C/c3ccccn3)n[nH]c2c1", "growth": "41.4% (inactive)"}
    ]}
  ]
}
